According to PubChem BioAssay:
Records with an inconclusive call do not appear. Calls of active or inactive are those of the source. Unless noted, how the calls were made is not given here.

Tests used:
[1] = growth inhibition of DIPG glioma cells, dose response, cell-based, SU-DIPG-XVII, MIPE5.0, CellTiter-Glo, qHTS (AID 1347060; cut-off not given, nearly all actives have AC50 up to about 26 µM;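 on AC50: cells exposed to compound for 48 hours before viability readout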); details: SU-DIPG-XVII viability, CellTiter-Glo ATP luminescence
[2] = growth inhibition of DIPG glioma cells, dose response, cell-based, SU-DIPG-XIII, MIPE5.0, CellTiter-Glo, qHTS (AID 1347064; cut-off not given, nearly all actives have AC50 up to about 23 µM;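 on AC50: cells exposed to compound for 48 hours before the viability read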); details: SU-DIPG-XIII viability, CellTiter-Glo ATP luminescence
[3] = viability loss in pontine glioma line – cell-based, SU-DIPG-XXV, MIPE5.0, CellTiter-Glo, qHTS, dose response (AID 1347065; cut-off not given, nearly all actives have AC50 up to about 26 µM;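 further: cells exposed to compound for 48 hours before ATP readout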); details: CellTiter-Glo ATP luminescence
[4] = SU-DIPG-VI glioma cell viability, MIPE4.0 library, CellTiter-Glo luminescence, qHTS (AID 1347066; cut-off not given, nearly all actives have AC50 up to about 30 µM;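 further: cells exposed to compound for 48 hours before readout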); details: CellTiter-Glo ATP luminescence
[5] = SU-DIPG-XXV glioma cell viability, MIPE5.0 library, qHTS (AID 1347068; cut-off not given, nearly all actives have IC50 up to about 30 µM;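 on IC50: cells exposed to compound for 48 hours before viability readout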)
[6] = circadian clock period modulators, cell-based, LOPAC library, luminescence reporter (AID 2774); details: circadian reporter cells, at 7 µM, actives lie on both sides;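 further: values are relative to mean of DMSO wells on each plate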
[7] = hESC survival regulators, cell-based (AID 493140); details: human embryonic stem cell survival screen; stronger effect = higher value;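 further: cells exposed to compounds for four days before counting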
[8] = system: Hepatitis C virus NS3 helicase; test: HCV NS3 helicase inhibitors, primary screen, biochemical, fluorescence polarization, LOPAC1280 library (AID 687035; in the data active means inhibition above about 37%); details: Purified HCV NS3 helicase, Cy5-dT15 ssDNA binding fluorescence polarization; stronger effect = higher value; concentration not given here
[9] = Cy5 fluorescence quenching or enhancement artefacts, artefact control for HCV NS3 helicase inhibitor project, biochemical, LOPAC1280 (AID 687037); details: Cy5-DNA-NS3h complex fluorescence interference counterscreen
[10] = system: Aerobactin synthetase IucA (Klebsiella pneumoniae); test: IucA aerobactin synthetase inhibitors, biochemical, Tocris library, absorbance (AID 1345561); details: purified IucA enzyme assay, absorbance (OD) read-out; stronger effect = lower value;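 tested at 8 µM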;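 further: 100% = enzyme without compound and 0% = no enzyme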
[11] = phospholipid biosynthesis inhibitors in animal cells, primary screen, cell-based, LOPAC library, screen 4 (AID 1347384); details: phospholipid biosynthesis inhibition screen, at 10 µM
[12] = reducers of polyQ inclusions in PC12 cells, cell-based, NGF-treated PC12, GFPQ80 (AID 1614); details: PC12 NGF-treated GFP-polyQ80 inclusion reduction;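 further: lower means fewer inclusions and 0 means no inclusions at all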

CC(C)(S)[C@@H](N)C(=O)O
inactive: outcome [1] | outcome [2] | outcome [3] | outcome [4] | outcome [5]

CC(C)C[C@H]1C(=O)N2CCC[C@H]2[C@]2(O)O[C@](NC(=O)[C@@H]3C=C4c5cccc6[nH]c(Br)c(c56)C[C@H]4N(C)C3)(C(C)C)C(=O)N12
inactive: period change [6] 0.365 h | survival [7] 29.8 | inhibition [8] 2% | fluorescence ratio (interference) [9] 0.9 | remaining activity [10] 93.8% | outcome [11]

O=C(O)c1cc(=O)c2ccccc2[nH]1
inactive: period change [6] 0.025 h | inhibition [8] -6% | fluorescence ratio (interference) [9] 1 | remaining activity [10] 94.6% | outcome [11]
2: inclusion score [12]

C=C(C)[C@@H]1CC[C@]2(C(=O)O)CC[C@]3(C)[C@H](CC[C@@H]4[C@@]5(C)CC[C@H](O)C(C)(C)[C@@H]5CC[C@]43C)[C@@H]12
active: AC50 [1] 20900 nM | AC50 [3] 14800 nM
inactive: survival [7] 9.75 | outcome [4] | outcome [5]

C=C1C(=O)O[C@H]2[C@H]1CC/C(C)=C/CC[C@@]1(C)O[C@@H]21
inactive: remaining activity [10] 83.6%

O=C(O)C1=CCNCC1
inactive: period change [6] 0.375 h | inhibition [8] -3% | fluorescence ratio (interference) [9] 1 | remaining activity [10] 102% | outcome [11]
2: inclusion score [12]

C[C@H]1C[C@H]2[C@@H]3CCC4=CC(=O)C=C[C@]4(C)[C@@]3(F)[C@@H](O)C[C@]2(C)[C@@]1(O)C(=O)CO
inactive: survival [7] 9.67 | outcome [4]

COc1cccc(OC)c1OCCNCC1COc2ccccc2O1 (stereo not drawn)
inactive: period change [6] 0.335 h | inhibition [8] -1% | fluorescence ratio (interference) [9] 1 | remaining activity [10] 108% | outcome [11]

CC(C)(O)CC[C@@H](O)[C@](C)(O)[C@H]1CC[C@@]2(O)C3=CC(=O)[C@@H]4C[C@@H](O)[C@@H](O)C[C@]4(C)[C@H]3CC[C@]12C
inactive: outcome [1] | outcome [2] | outcome [3] | outcome [4] | outcome [5]

O=C1c2c(O)cccc2[C@H]([C@@H]2O[C@H](CO)[C@@H](O)[C@H](O)[C@H]2O)c2cc(CO)cc(O)c21
inactive: outcome [4]

O=C(O)c1cc(=O)c2ccc(Cl)cc2[nH]1
inactive: period change [6] -0.105 h | remaining activity [10] 104%

COc1ccc([C@@H]2CC(=O)c3c(O)cc(O[C@@H]4O[C@H](CO[C@@H]5O[C@@H](C)[C@H](O)[C@@H](O)[C@H]5O)[C@@H](O)[C@H](O)[C@H]4O)cc3O2)cc1O
inactive: outcome [1] | outcome [2] | outcome [3] | outcome [4] | outcome [5]

O=C(O)c1c2ccccc2cc2ccccc12
2: inclusion score [12]
inactive: remaining activity [10] 101%

CN[C@H](CC(C)C)C(=O)N[C@H]1C(=O)N[C@@H](CC(N)=O)C(=O)N[C@H]2C(=O)N[C@H]3C(=O)N[C@H](C(=O)N[C@H](C(=O)O)c4cc(O)cc(O)c4-c4cc3ccc4O)[C@H](O)c3ccc(c(Cl)c3)Oc3cc2cc(c3O[C@@H]2O[C@H](CO)[C@@H](O)[C@H](O)[C@H]2O[C@H]2C[C@](C)(N)[C@H](O)[C@H](C)O2)Oc2ccc(cc2Cl)[C@H]1O
inactive: period change [6] -0.05 h | survival [7] 13.8 | inhibition [8] -5% | fluorescence ratio (interference) [9] 1 | outcome [1] | outcome [3] | outcome [5] | outcome [11]

Nc1ccn([C@@H]2O[C@H](CO)[C@@H](O)[C@H]2O)c(=O)n1
inactive: outcome [2] | outcome [3] | outcome [4] | outcome [5]

COc1ccc(CCC(=O)c2c(O)cc(O[C@@H]3O[C@H](CO)[C@@H](O)[C@H](O)[C@H]3O[C@@H]3O[C@@H](C)[C@H](O)[C@@H](O)[C@H]3O)cc2O)cc1O
inactive: outcome [4]

CC(=O)[C@H]1CC[C@H]2[C@@H]3CCC4=CC(=O)CC[C@]4(C)[C@H]3CC[C@]12C
inactive: period change [6] 0.25 h | survival [7] 8.58 | inhibition [8] -4% | fluorescence ratio (interference) [9] 0.9 | outcome [11]

COC1=C(OC)C(=O)C(C/C=C(\C)CC/C=C(\C)CC/C=C(\C)CC/C=C(\C)CC/C=C(\C)CC/C=C(\C)CC/C=C(\C)CC/C=C(\C)CC/C=C(\C)CCC=C(C)C)=C(C)C1=O
inactive: outcome [4]

COc1cc([C@@H]2c3cc4c(cc3[C@H](O)[C@H]3COC(=O)[C@@H]23)OCO4)cc(OC)c1OC
active: AC50 [1] 525 nM | AC50 [2] 2630 nM | AC50 [3] 742 nM | IC50 [5] 934 nM

COc1cc2c(c(OC)c1OC)-c1ccc(OC)c(=O)cc1C(NC(C)=O)CC2 (stereo not drawn)
inactive: remaining activity [10] 109%

C[C@@H]1[C@H](O)[C@@H](C)/C=C/C=C/C=C/C=C/C=C/C=C/C=C/[C@H](O[C@@H]2O[C@H](C)[C@@H](O)[C@H](N)[C@@H]2O)C[C@@H]2O[C@](O)(C[C@@H](O)C[C@@H](O)[C@H](O)CC[C@@H](O)C[C@@H](O)CC(=O)O[C@H]1C)C[C@H](O)[C@H]2C(=O)O
inactive: outcome [1] | outcome [4] | outcome [5]
